From PubChem BioAssay (NCATS) come the findings set out here.

For assay [1], the target named is Lysosomal acid glucosylceramidase (Homo sapiens) (UniProt P04062). Put plainly: Glucocerebrosidase-p2 (AID 348; in the data active = potency below about 10 µM; note: potency is the fitted concentration of half-maximal effect). The note with it: purified GBA, blue fluorogenic substrate, 40 min. In outline:
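Normal human glucocerebrosidase (0.2 nM) with blue fluorogenic substrate (80 uM final) in citrate/phosphate pH 5.9 with 10mM sodium taurocholate, 0.01% tween-20; 40 min RT, NaOH/glycine stop; fluorescence Ex 365/Em 440; AC50 from a titration from 0.6 nM upwards.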

Assay [2] is described as follows: AP1 Signaling Pathway (AID 357).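 Note: ME-180 reporter cells stimulated with EGF at its EC50 level; % is set by controls: 0 for no effect and ±100 for the full control effect.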 The note with it: ME-180 AP-1-bla reporter, EGF-induced, beta-lactamase ratio, 5 h; at 7.69 µM (top of the series) unless noted. An outline of the steps:
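Titration-series screen for positive or negative modulators of EC50 EGF-induced signaling in ME-180 cells carrying an AP-1-driven beta-lactamase reporter. After 5 hours at 37 degrees Celsius, CCF4 460nm/530nm emission ratio gave %Activity; AC50 values derived.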

Assay [3] has as its target Cytochrome P450 1A2 (Homo sapiens) (UniProt P05177). Put plainly: p450-cyp1a2 (AID 410; calls by dose curve; note: potency is the fitted concentration of half-maximal effect). The conditions noted are these: recombinant CYP1A2, luciferin-ME demethylation, luminescence; series mostly up to 57 µM. An outline of the steps: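 Read-out is luminescence from luciferin produced by CYP1A2 demethylation of Luciferin-ME (100uM, at Km). Detection reagent stopped the 60 min NADPH-dependent reaction; signals were normalized to 57 uM furafylline.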

Assay [4] can be described thus: NFAT Signaling Pathway (AID 444).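 Note: carbachol stimulus at about its EC50 of 1 µM final; % is set by controls: 0 for no effect and ±100 for the full control effect.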 The note with it: Jurkat NFAT-bla M1, carbachol, beta-lactamase ratio, 5 h; at 7.69 µM (top of the series) unless noted. In outline:
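Read-out: CCF4 FRET ratio (460 nm/530 nm) after 1 h RT dye loading, used for %activity and AC50 from titration series. Cells: Jurkat NFAT-β-lactamase/M1 line, treated with compound plus 1 uM carbachol for 5 h, 37 °C.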

Assay [5] can be described thus: Stat Signaling Pathway (AID 446).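 Note: ME-180 cervical cancer cells given 40 pM IL-6 alongside compound; SIE-controlled beta-lactamase reporter measured as 460/530 nm FRET emission ratio; % is set by controls: 0 for no effect and ±100 for the full control effect.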 The note with it: ME-180 SIE beta-lactamase reporter, IL-6 stimulated, 5 h; at 7.69 µM (top of the series) unless noted. An outline of the steps:
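Overnight-plated ME-180 cells bearing a STAT Inducible Element beta-lactamase reporter; 5 h co-exposure to compound and 40 pM IL-6; values normalized to 300 pM IL-6 and 125 nM JAK inhibitor controls.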

Assay [6] deals with Glucocorticoid receptor (Homo sapiens) (UniProt P04150). Put plainly: GR-GFP Redistribution (AID 450;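 active = compounds whose dose series gives a full or clear partial fitted curve of increased nuclear translocation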; note: potency is the fitted concentration of half-maximal effect). The note with it: U2OS GR-GFP nuclear translocation, laser cytometry, 2 h.
Chain of Glucocorticoid receptor (Homo sapiens) (P04150 whole entry, looked up, the tested form may be a part): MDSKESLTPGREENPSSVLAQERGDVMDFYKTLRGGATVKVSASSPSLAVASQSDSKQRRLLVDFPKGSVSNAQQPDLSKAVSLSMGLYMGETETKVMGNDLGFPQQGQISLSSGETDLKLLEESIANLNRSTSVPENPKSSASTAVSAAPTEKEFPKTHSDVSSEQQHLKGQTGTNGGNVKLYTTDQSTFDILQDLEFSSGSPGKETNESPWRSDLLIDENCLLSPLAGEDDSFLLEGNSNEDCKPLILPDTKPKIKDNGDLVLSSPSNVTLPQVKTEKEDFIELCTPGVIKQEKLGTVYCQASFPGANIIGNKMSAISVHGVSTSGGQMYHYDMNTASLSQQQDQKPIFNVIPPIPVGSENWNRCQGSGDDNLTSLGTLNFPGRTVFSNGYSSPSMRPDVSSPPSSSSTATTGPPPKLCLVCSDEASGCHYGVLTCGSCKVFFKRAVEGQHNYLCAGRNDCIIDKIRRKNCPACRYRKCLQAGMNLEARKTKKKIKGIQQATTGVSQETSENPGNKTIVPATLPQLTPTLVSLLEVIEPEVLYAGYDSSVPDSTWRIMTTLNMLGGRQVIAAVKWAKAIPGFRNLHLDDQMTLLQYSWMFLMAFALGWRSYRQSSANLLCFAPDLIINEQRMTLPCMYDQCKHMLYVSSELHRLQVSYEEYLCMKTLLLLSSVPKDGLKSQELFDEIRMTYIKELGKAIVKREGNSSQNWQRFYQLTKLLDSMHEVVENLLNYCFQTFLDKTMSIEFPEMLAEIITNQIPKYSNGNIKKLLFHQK
Assay [7] has the same target. Put plainly: GR-EFC Redistribution (AID 451; calls by dose curve; note: potency is the fitted concentration of half-maximal effect). The conditions noted are these: CHO-K1 GR-EFC translocation, beta-gal luminescence, 2 h. In outline: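 Translocation of GR-ED fusion to nuclear EA restores b-gal, read by luminescence after 1 h room-temperature detection. Engineered CHO-K1 biosensor cells, 1,000/well, exposed 2 h at 37 C to titrations up to 46 uM final.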

Assay [8] addresses Mitogen-activated protein kinase 10 (Mus musculus) (UniProt Q61831). The experiment in a line: JNK3 AlphaScreen Assay (AID 530).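 Note: kinase came from lysate of stimulated human HepG2 cells; signal reports phosphorylation of biotinylated GST-cJun 1-79 at Ser73 with 10 µM ATP; % is set by controls: 0 for no effect and ±100 for the full control effect.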 The conditions noted are these: JNK3 lysate, c-Jun phosphorylation; series mostly up to 57.1 µM. An outline of the steps:
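Kinase buffer: 20 mM Tris-HCl pH 7.6, 10 mM MgCl2, 1 mM DTT, 0.1 mM Na3VO4, 0.01% Tween-20; ATP 10 uM. Substrate biotin-GST-cJun(1-79), enzyme from activated HepG2 lysates. Detection by Ser73 phospho-antibody AlphaScreen.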
For orientation: Bead proximity is the source of the signal in Alpha formats.

For assay [9], the target named is 3',5'-cyclic-AMP phosphodiesterase 4B (Homo sapiens) (UniProt Q07343). Put plainly: qHTS Assay for Inhibitors of PDE-IV (AID 607; active = well fitted activation curve with a large enough effect in the main read-out, with a control signal flat, not every such curve was filed as active; note: % of control where 0% means no effect). The note with it: HEK293 ACTOne CNG channel cells, membrane potential fluorescence; series mostly up to 22.9 µM. An outline of the steps:
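Live HEK293 cells with a modified cyclic nucleotide-gated (CNG) channel report intracellular cAMP via membrane-potential dye fluorescence (ex 535/em 590 nm). Endogenous PDE-IV was targeted. Compounds were tested at up to 22.9 uM final; RO 20-1724 100 uM served as control.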

Assay [10] has as its target Cytochrome P450 3A4 (Homo sapiens) (UniProt P08684). Put plainly: qHTS Assay for Activators of Cytochrome P450 3A4 (AID 885; active = well fitted curve in the direction sought with a large enough effect; an effect the other way counts as inactive or inconclusive; note: nearly all actives have a fitted effect of over 65% in size). The note with it: recombinant CYP3A4, Luciferin-PPXE luminescence, 60 min; series mostly up to 57.1 µM. An outline of the steps: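 Using 20nM recombinant human CYP3A4 in potassium phosphate (200mM), substrate Luciferin-PPXE at 25uM, luminescent luciferin detection followed a 60-min RT NADPH reaction; data scaled to 57 uM ketoconazole.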
(In general: Quantitative high-throughput screening tests each substance at several concentrations.)

Assay [11] has as its target Cytochrome P450 2C19 (Homo sapiens) (UniProt P33261). Put plainly: qHTS Assay for Inhibitors and Substrates of Cytochrome P450 2C19 (AID 899; active = well fitted curve in the direction sought with a large enough effect; an effect the other way counts as inactive or inconclusive; note: potency is the fitted concentration of half-maximal effect; nearly all actives have a fitted effect of over 60% in size). The note with it: recombinant CYP2C19, luciferin-H EGE luminescence; series mostly up to 57.1 µM. In outline:
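Luminescence readout of luciferin formed from 10uM Luciferin-H EGE (KM level) by 5 nM CYP2C19 in 50mM KPO4. 60 min NADPH-driven reaction at 37C after 10 min compound preincubation; data scaled to 57uM ketoconazole inhibition.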

Assay [12] in a line: Primary qHTS for small molecule stabilizers of the endoplasmic reticulum resident proteome: Secreted ER Calcium Modulated Protein (SERCaMP) assay (AID 1508630; active = well fitted curve in the direction sought with a large enough effect; an effect the other way counts as inactive or inconclusive; note: % is set by controls: 0 for no effect and ±100 for the full control effect). The conditions noted are these: SH-SY5Y GLuc-SERCaMP (Gaussia luciferase released on ER calcium loss) secretion, thapsigargin, luminescence; series mostly up to 38.4 µM. In outline: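 The SH-SY5Y reporter protocol was run at 3 concentrations up to 38.3 uM (primary) or 11 concentrations (follow-up): 16 h compound, 100 nM thapsigargin for 4 h, then extracellular luciferase luminescence.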

A short description of assay [13]: Confirmation and Secondary Assay for Modulators of Hemoglobin Beta Chain Splicing at IVS2 654 locus (AID 910; active = well fitted curve in the direction sought with a large enough effect; an effect the other way counts as inactive or inconclusive;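 note: HeLa cells stably carrying EGFP split by mutant beta-globin IVS2-654 intron; per-well total GFP intensity by laser scanning cytometry after 2-day treatment; % of control where 0% means no effect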). The conditions noted are these: HeLa EGFP-654 splicing reporter, GFP fluorescence, 48 h; series mostly up to 38.3 µM. In outline: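 Readout: per-well total peak green fluorescence (488 nm ex, 500–520 nm em) from objects 5–250 µm, reflecting correct splicing of an EGFP-654 reporter. Compounds were applied for 2 days at 37 °C to overnight-plated HeLa EGFP-654 cells; controls were DMSO and 500 nM IVS2-654 PNA.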

Assay [14] in a line: qHTS Assay for Identification of Small Molecule Agonists for Hypoxia Response Element Signaling Pathway (AID 914; active = well fitted activation curve with a large enough effect in the signal ratio, with a control signal flat, not every such curve was filed as active; the % refers to the signal ratio; note: % of control where 0% means no effect). The note with it: ME-180 (cervical carcinoma) HRE-bla reporter, beta-lactamase ratio, CoCl2, 17 h; activation: active compounds read high. An outline of the steps:
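Reporter activity (beta-lactamase, CCF4 460nm/530nm ratio) in HRE-bla ME-180 cells is recorded after 17 h compound exposure with EC50 CoCl2 at 37 degrees Celsius. AC50 values come from titration data.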

A short description of assay [15]: Confirmation and Secondary Assay for Modulators of Hemoglobin Beta Chain Splicing at IVS2 705 locus (AID 930; active = well fitted curve in the direction sought with a large enough effect; an effect the other way counts as inactive or inconclusive;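 note: HeLa cells stably expressing the EGFP-705 splicing reporter; GFP fluorescence per well restored by corrected splicing of the IVS2-705 intron in EGFP; % of control where 0% means no effect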). The note with it: HeLa EGFP-705 splicing reporter, GFP fluorescence, 48 h; series mostly up to 38.3 µM. In outline:
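Stable HeLa line with EGFP disrupted by mutant beta-globin intron 2 (705). Overnight attachment, then 2 days of compound at 37C, 5% CO2. Signal: peak GFP intensity summed over objects 5-250 µm.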

In assay [16] the target is Ubiquitin carboxyl-terminal hydrolase 1 (Homo sapiens) (UniProt O94782). Put plainly: Inhibitors of USP1/UAF1: Pilot qHTS (AID 504865; active = well fitted curve in the direction sought with a large enough effect; an effect the other way counts as inactive or inconclusive;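 note: rhodamine fluorescence freed from ubiquitin-rhodamine substrate followed over time; top concentration of the series differs between compounds; % is set by controls: 0 for no effect and ±100 for the full control effect; nearly all actives have a fitted effect of over 35% in size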). The note with it: purified USP1/UAF1, Ub-rhodamine cleavage fluorescence; series mostly up to 54.9 µM. An outline of the steps:
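Kinetic fluorescence assay: 1nM USP1/UAF1, 15 min compound preincubation, then 150nM Ub-Rho; 480/540 nm.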

Assay [17] addresses Cytochrome P450 2C9 (Homo sapiens) (UniProt P11712). The experiment in a line: qHTS Assay for Inhibitors and Substrates of Cytochrome P450 2C9 (AID 883; active = well fitted curve in the direction sought with a large enough effect; an effect the other way counts as inactive or inconclusive; note: potency is the fitted concentration of half-maximal effect; nearly all actives have a fitted effect of over 60% in size). The conditions noted are these: recombinant CYP2C9, luciferin-H luminescence, 60 min; series mostly up to 57.1 µM. An outline of the steps: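 Luminescent read-out of deoxyluciferin hydroxylation, normalized to 57uM sulphaphenazole (AC100). Reaction: 10nM enzyme, 100uM Luciferin-H (equal to KM), 25mM KPO4, 10 min compound preincubation, then 60 min with NADPH regeneration, both at 37C.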

A number with no mark means an inactive call. Results filed as inconclusive are left out. Calls of active or inactive are those of the source. Unless noted, calls come from the whole dose curve; as a rule, active = well fitted curve in either direction with a large enough effect (not every such curve was filed as active); inconclusive = small, poorly fitted or top-dose-only effect, or another doubt; inactive = flat fitted curve, though single readings scatter.

Chain of 3',5'-cyclic-AMP phosphodiesterase 4B (Homo sapiens) (Q07343 whole entry, looked up): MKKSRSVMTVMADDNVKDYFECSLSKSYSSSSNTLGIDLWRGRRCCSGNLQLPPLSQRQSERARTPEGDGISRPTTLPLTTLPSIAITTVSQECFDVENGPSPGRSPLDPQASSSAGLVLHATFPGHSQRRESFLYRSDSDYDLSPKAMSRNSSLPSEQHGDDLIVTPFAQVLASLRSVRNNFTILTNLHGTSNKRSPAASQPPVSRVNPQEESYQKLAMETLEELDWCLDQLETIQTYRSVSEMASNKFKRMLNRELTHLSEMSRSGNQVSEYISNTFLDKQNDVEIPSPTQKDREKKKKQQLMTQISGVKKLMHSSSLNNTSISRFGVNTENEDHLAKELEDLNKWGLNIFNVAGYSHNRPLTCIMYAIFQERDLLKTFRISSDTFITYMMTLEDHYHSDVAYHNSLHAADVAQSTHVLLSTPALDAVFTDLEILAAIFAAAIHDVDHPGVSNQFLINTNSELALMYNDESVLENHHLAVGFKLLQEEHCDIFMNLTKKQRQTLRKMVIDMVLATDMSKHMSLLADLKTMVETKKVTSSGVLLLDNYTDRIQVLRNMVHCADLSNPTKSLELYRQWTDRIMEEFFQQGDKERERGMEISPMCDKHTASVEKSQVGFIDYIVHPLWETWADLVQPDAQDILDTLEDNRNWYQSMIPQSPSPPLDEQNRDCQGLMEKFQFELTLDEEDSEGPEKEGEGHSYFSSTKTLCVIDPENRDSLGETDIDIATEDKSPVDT
Chain of Cytochrome P450 1A2 (Homo sapiens) (P05177 whole entry, looked up): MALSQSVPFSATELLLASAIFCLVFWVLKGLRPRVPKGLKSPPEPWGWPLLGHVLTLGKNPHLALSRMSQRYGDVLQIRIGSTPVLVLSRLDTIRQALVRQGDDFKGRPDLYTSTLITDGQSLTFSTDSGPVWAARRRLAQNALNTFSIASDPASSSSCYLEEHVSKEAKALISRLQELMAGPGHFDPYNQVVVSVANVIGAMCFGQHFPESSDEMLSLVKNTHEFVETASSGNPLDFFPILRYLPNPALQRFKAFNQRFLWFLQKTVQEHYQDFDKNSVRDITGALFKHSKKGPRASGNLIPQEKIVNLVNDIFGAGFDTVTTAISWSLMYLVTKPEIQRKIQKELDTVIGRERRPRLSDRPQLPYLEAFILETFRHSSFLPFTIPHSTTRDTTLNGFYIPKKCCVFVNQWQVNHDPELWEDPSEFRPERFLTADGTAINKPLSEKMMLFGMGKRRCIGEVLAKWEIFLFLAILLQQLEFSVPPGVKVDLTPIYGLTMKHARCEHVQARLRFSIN
Chain of Lysosomal acid glucosylceramidase (Homo sapiens) (P04062 whole entry, looked up): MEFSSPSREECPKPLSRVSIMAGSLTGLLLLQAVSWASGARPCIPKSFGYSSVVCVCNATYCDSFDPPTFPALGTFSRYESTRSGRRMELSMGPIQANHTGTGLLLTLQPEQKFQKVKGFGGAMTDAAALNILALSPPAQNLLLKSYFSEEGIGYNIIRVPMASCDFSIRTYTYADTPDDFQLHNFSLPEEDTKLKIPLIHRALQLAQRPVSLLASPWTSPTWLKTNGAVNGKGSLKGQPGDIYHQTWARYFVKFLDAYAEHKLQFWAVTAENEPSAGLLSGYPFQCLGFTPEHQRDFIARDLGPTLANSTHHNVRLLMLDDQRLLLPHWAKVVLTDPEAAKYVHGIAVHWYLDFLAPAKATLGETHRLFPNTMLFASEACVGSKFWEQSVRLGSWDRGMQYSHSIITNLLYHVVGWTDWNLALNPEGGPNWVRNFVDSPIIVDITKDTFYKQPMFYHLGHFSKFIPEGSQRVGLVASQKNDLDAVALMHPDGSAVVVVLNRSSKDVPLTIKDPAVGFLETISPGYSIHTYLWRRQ
Chain of Cytochrome P450 3A4 (Homo sapiens) (P08684 whole entry, looked up): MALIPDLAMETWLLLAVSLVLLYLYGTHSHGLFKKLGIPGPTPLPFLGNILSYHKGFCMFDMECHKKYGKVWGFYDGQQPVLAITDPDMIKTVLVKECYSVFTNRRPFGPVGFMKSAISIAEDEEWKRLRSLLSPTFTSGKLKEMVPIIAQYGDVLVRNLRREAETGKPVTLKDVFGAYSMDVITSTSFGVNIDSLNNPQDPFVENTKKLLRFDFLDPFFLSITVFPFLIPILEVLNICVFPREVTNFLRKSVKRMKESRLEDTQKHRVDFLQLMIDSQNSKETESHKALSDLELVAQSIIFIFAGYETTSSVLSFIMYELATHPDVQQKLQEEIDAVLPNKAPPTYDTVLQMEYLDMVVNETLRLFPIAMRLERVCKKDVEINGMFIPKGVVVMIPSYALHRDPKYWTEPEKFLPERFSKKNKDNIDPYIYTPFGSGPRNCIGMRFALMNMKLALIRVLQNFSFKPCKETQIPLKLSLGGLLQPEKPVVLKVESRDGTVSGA
Chain of Cytochrome P450 2C19 (Homo sapiens) (P33261 whole entry, looked up): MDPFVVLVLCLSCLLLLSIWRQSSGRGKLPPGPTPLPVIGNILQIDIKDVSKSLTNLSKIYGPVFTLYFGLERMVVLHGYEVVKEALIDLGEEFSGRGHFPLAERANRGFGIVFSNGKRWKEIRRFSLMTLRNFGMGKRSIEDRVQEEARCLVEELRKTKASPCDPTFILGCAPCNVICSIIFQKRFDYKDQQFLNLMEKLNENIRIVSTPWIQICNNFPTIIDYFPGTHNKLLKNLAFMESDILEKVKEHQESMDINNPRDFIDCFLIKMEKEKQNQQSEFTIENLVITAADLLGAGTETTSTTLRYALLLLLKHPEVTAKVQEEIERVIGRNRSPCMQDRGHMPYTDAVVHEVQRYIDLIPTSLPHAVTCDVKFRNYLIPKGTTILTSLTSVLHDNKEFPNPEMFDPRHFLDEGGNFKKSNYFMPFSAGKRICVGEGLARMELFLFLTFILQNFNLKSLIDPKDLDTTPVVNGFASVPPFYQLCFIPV
Chain of Cytochrome P450 2C9 (Homo sapiens) (P11712 whole entry, looked up): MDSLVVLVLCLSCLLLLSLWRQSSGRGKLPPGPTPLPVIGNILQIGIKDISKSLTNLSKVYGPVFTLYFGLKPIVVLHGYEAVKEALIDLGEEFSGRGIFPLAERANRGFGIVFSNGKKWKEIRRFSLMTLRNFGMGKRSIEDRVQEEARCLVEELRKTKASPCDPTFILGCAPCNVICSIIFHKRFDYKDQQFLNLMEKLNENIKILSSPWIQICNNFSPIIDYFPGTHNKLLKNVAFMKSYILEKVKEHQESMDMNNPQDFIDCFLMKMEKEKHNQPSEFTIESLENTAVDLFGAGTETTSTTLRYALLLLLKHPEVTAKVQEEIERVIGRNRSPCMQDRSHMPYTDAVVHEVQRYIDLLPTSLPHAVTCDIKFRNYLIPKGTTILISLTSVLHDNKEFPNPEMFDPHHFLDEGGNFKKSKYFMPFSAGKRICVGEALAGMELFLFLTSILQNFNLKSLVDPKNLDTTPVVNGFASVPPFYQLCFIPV
Chain of Ubiquitin carboxyl-terminal hydrolase 1 (Homo sapiens) (O94782 whole entry, looked up): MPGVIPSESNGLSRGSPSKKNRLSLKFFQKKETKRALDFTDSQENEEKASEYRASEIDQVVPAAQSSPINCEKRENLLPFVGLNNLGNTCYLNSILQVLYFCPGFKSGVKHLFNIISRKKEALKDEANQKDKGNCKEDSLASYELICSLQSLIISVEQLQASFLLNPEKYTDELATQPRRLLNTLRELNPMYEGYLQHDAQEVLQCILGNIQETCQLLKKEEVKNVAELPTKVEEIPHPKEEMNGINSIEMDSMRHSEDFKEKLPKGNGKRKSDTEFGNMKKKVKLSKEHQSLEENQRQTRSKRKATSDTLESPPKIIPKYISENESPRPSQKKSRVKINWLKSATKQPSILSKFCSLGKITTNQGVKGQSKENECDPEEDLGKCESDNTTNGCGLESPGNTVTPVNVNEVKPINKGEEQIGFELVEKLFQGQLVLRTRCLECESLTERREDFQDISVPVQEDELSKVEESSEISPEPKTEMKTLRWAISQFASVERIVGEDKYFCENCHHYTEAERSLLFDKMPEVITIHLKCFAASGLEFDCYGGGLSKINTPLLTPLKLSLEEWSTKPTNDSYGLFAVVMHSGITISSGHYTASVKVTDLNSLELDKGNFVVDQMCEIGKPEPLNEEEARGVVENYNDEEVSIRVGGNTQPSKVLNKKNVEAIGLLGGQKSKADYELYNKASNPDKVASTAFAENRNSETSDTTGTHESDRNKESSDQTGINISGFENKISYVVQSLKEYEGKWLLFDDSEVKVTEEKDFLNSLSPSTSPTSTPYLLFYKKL

For `O=c1cnc2cnc(N3CCOCC3)nc2n1Cc1ccc(F)cc1`, the Potency was above 11.4 µM in assay [1]; 3.98 µM (active) in assay [3]; above 9.22 µM in assay [6]; above 46 µM in [7]; 3.98 µM (active) in assay [11]. The activity change, negative = inhibition in [2] is -5.88%; in assay [4], -6.28%. Also, the activity, negative = inhibition in [5] is 6.58%. The Potency result in [8], in assay [9] and in assay [10] was “inactive” in each case. The outcome in assay [12] was inactive.

For the compound `CN1CCN(c2ccnc(-c3cccc(NS(C)(=O)=O)c3)n2)CC1`, the Potency in [1] is above 11.4 µM; in assay [3], 12.6 µM (active); in [6] it was above 46 µM; in assay [7], above 46 µM. Moreover, the activity change, negative = inhibition is -6.86% in assay [2] and -9.78% in assay [4]. For the same compound, the activity, negative = inhibition in assay [5] was 7.5%. For the same compound, the Potency entry in assay [8], in assay [9], in [10] and in assay [13] was “inactive” each time. In assay [14], the activation is 0.356%. Further, the compound was called inactive in [15] and in assay [12].

With `COc1ccc(-n2c(=O)c(C)nc3cnc(Nc4ccccc4)nc32)cc1`, the Potency was above 11.4 µM in assay [1], 5.01 µM (active) in assay [3], above 9.22 µM in assay [6] and above 46 µM in assay [7]. For the same compound, the results for the activity change, negative = inhibition in assay [2] and in assay [4] were -25% and 0.929%, respectively. Moreover, in assay [5], the activity, negative = inhibition is -5.94%. Further, the Potency result in assay [8], in assay [9] and in assay [10] was “inactive” each time. Besides, the outcome in assay [12] was inactive.

With `CCNc1ncc2nc(-c3ccc(F)cc3)c(=O)n(CCC#N)c2n1`, the values for the Potency in assay [1], in assay [3] and in [7] were above 11.4 µM, 0.631 µM (active) and above 46 µM, respectively. Besides, the activity change, negative = inhibition is -13.4% in assay [2] and -10% in assay [4]. Also, the activity, negative = inhibition in [5] is 16.7%. For the same compound, the Potency entry in [8] was “inactive”. In addition, the outcome in assay [12] was inactive.

As for `Cn1cc(-c2nc3cncnc3n(CCN)c2=O)c2ccccc21`, the Potency in assay [1] is above 11.4 µM; in assay [3] it was 6.31 µM (active); in assay [7] it was above 46 µM. The activity change, negative = inhibition in assay [2] is 0.818%; in assay [4] it was 3.03%. Moreover, in [5], the activity, negative = inhibition was 0.835%. Also, the Potency result in assay [8], in assay [9], in assay [10] and in assay [16] was “inactive” each time. The result in assay [12] was inactive.

For the compound `COCCn1c(=O)c(-c2cc(F)cc(F)c2)nc2cnc(Oc3cccc(Cl)c3)nc21`, the Potency in [1] is above 11.4 µM; in assay [3] it was 5.01 µM (active); in assay [6], above 9.22 µM; in assay [7] it was above 46 µM; in assay [17], 3.98 µM (active). Moreover, the activity change, negative = inhibition in [2] was 30.2%; in assay [4], -9.31%. Besides, in [5], the activity, negative = inhibition was 24.9%. Also, the Potency entry in assay [8], in assay [9] and in assay [10] was “inactive” throughout. Also, the outcome in assay [12] was inactive.
